In PubChem BioAssay AID651814 (National Center for Advancing Translational Sciences (NCATS), 2012):
Screen size: about 2,100 compounds; about 590 (28%) were called active. Roughly 42% stayed inconclusive and do not appear here. The call rests on the fitted dose curve; in most records, active means well fitted inhibition curve with a large enough effect; inconclusive means small, poorly fitted or top-dose-only effect; inactive means flat fitted curve, though single readings scatter. This is one part of the list.

Each compound was assayed against DNA dC->dU-editing enzyme APOBEC-3F (Homo sapiens) (UniProt Q8IUX4) (assay: qHTS for inhibitors of Vif-A3F interactions: Cherry picks). Settings: HeLa A3F-eYFP + Vif (tagged APOBEC3F with the HIV-1 protein that degrades it), eYFP fluorescence, 24 h.
Procedure, shortened: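 Read-out: yellow fluorescence (ex 488 nm, em 500-530 nm) by laser-scanning cytometer after 24 h compound exposure, several concentrations, at 37 deg C. Cells: HeLa line stably co-expressing Vif and C-terminally eYFP-tagged A3F; MG132 served as positive control.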
Further: nearly all actives have a fitted effect of over 70% in size.
Potency means the concentration at half of the fitted maximal effect.
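Wherever Max response is given: % of control where 0% means no effect; active compounds raise eYFP fluorescence by blocking Vif-driven A3F loss.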

DNA dC->dU-editing enzyme APOBEC-3F (Homo sapiens), sequence (Q8IUX4 whole entry, looked up): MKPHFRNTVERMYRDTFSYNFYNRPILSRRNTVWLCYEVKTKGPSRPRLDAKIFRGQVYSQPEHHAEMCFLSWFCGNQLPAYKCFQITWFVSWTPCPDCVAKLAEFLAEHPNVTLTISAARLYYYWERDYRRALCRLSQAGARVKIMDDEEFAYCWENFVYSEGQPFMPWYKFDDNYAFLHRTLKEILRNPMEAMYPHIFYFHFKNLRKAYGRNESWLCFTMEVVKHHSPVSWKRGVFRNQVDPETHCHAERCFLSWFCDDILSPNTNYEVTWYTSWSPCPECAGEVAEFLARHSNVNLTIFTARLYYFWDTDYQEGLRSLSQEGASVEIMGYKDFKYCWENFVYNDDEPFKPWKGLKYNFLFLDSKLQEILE

Max response, inactive:
CCOC(=O)c1c(-c2ccc(OC)cc2)csc1/N=C/C1C(=O)CCCC1=O -2.18%
O=C(O)CSc1cc(NS(=O)(=O)c2cccc([N+](=O)[O-])c2)c2ccccc2c1O -12.8%
NC(=S)N/N=C\c1ccc(-c2cccc(Cl)c2Cl)o1 -18.7%
NC1=NC(=O)/C(=C/c2cc(Br)c(O)c(Br)c2)S1 -7.06%
Cc1noc(C)c1C(=O)OCC(=O)Nc1ccccc1SCC#N -24.1%
Cc1oc(C)c2c(=O)ccc3c(c12)OC(N)=C(C#N)C3c1ccc(F)cc1 (stereo not given) 1.74%
Cc1cc(C)cc(Oc2nc(C(F)(F)F)nc3ccccc23)c1 -26.3%
CCCCN1C(=O)/C(=C/C=C2\Oc3ccccc3N2CC)SC1=S -1.16%
O=C(NC(=S)Nc1ccccc1N1CCCCC1)c1ccccc1 -2.38%
CCOc1ncccc1C(=O)OCc1ccc(C(=O)OC)cc1 -26.7%
CCN(CC)c1nc(C)c(C(=S)Nc2cc([N+](=O)[O-])ccc2Cl)s1 -3.83%
CC(C)(C)C(=O)/C(=C/c1ccc(Cl)cc1)n1cncn1 -2.57%
CCN(CC)c1ccc2cc(-c3nc4sc5c(c4c(=O)[nH]3)CCC(C(C)(C)C)C5)c(=O)oc2c1 (stereo not given) 13.2%
COc1ccc(CCNC(=O)CC2(CC3=NS(=O)(=O)c4ccccc4N3)CCCC2)cc1OC -0.97%
O=C(CN1c2ccccc2Sc2ccccc21)NNC(=O)Nc1cccc(Cl)c1 -28.8%
CC(=O)c1c(C)[nH]c(C(=O)Nc2ccc(Cl)cc2F)c1C -17.7%
CCOC1=C/C(=C/c2c(N)n3nc(-c4ccccc4)sc3nc2=O)C=CC1=O 3.18%
CN(NC(=O)c1ccccc1)c1nc2ccccc2nc1C(F)(F)F -29.3%
Cc1ccc2nc(/C(C#N)=C/c3ccc(-c4cccc([N+](=O)[O-])c4)o3)[nH]c2c1 -29.2%
CCOC(=O)/C(=C/C1=CC(=C/N(C)C)/C(=O)O1)C(C)=O -9.79%
Cc1sc2nc(CSCC(=O)Nc3ccccc3C#N)[nH]c(=O)c2c1C -12.7%
C/C(CCc1ccc2c(c1)OCO2)=N\NC(=S)NC(C)C -2.82%
CCc1ccc2nc(N(CCCN(C)C)C(=O)c3ccc(S(=O)(=O)N(C)C4CCCCC4)cc3)sc2c1 -4.66%
CSc1ccccc1NC(=O)COC(=O)/C=C/c1ccco1 -23.1%
O=C(CSc1nc(-c2ccco2)cc(C(F)(F)F)n1)Nc1cccnc1 -24.4%
Cc1ccc2[nH]c3c(c2c1)CCCC3NC(=O)CCl (stereo not given) -15.6%
COc1ccc(-n2cc3c(-c4cccc(Br)c4)nnc(C)c3n2)cc1 -1.46%
CCCOc1ccc(N)cc1N 4.36%
Cc1ccccc1N1C(=O)c2cccc3c(N(C)CCO)ccc(c23)C1=O -29.5%
CC[n+]1ccc(/C=C2\Sc3ccccc3N2CCCS(=O)(=O)[O-])c2ccccc21 -17.2%
COc1ccc(C(=O)Nc2ccc3c(c2)N(C)C(=O)c2ccccc2S3)cc1OC -28.4%
O=C(C(=O)N1CCN(c2ccccc2Cl)CC1)c1c[nH]c2ccccc12 2.85%
N#C/C(=C\c1ccc(C(=O)O)cc1)c1nc2sc3c(c2c(=O)[nH]1)CCCC3 1.2%
Cc1ccc2nc3c(cc(S(=O)(=O)c4ccccc4)c(=N)n3Cc3ccco3)c(=O)n2c1 -15.4%
Fc1cccc(F)c1/C=N/NC(=S)Nc1cccnc1 -0.429%
O=C(Nc1ccc(Cl)cc1)Nc1ccon1 -9.41%
CCOc1ccc(N/C=C/C(=O)c2cc(OC)c(OC)c(OC)c2)cc1 -29.8%
Cc1cccc(C(=O)Nc2nnc(C3=COCCO3)o2)c1 0.472%
CCN(CC)c1nc2cc(OC)ccc2cc1C#N -15.5%
C=C(C)CNC(=S)NNC(=O)c1ccco1 4.89%
COc1ccccc1-c1cc(C(=O)NN)[nH]n1 7.62%
Cc1cc2nc(SCCOC(=O)Nc3cccc(Cl)c3)nc(C)c2cc1C 3.73%
C=CCOC(=O)C1=C(C)Nc2nnnn2C1c1cccs1 (stereo not given) -1.29%
N#Cc1c(C(F)(F)F)cc(-c2cccs2)nc1SCC(=O)Nc1cccc(Cl)c1 -7.91%
COc1ccc(-c2nc3cnccn3c2NC2CCCCC2)cc1-c1cccc(Cl)c1 -28.6%
Cc1ccc(C2=NN(C(=O)c3cccs3)C(c3ccccc3O)C2)cc1 (stereo not given) -0.929%
Cc1ccccc1NC(=O)c1sc2nc3c(c(-c4ccco4)c2c1N)CCC3 -22.7%
O=C(/C=C/c1ccncc1)c1cc(Cl)ccc1O 3.83%
CCOc1cc(C(=O)NN=C2CCCC2)cc(OCC)c1OCC -3.9%
CC1Cc2cc(S(=O)(=O)CCC(=O)NCc3ccc(Cl)cc3)ccc2N1C(=O)C1CC1 (stereo not given) -29.5%
O=C(COc1ccccc1)NC(=S)Nc1cccc2c(O)cccc12 -15.7%

Potency, active:
Cc1cc(/C=C2\NC(=S)N(C)C2=O)ccc1N1CCCC1 12.5 µM
COc1cc(/C=C2/SC(=S)N(CCC(=O)Nc3ccccc3)C2=O)cc(OC)c1OC 18.4 µM
O=[N+]([O-])c1cc(-c2nc(-c3ccccc3)no2)ccc1NCc1ccco1 8.2 µM
C[n+]1ccc(/C=C/c2c[nH]c3ccc(F)cc23)cc1 16.4 µM
CCCNc1c(F)c(F)c2c(C)c3ccccc3nc2c1F 14 µM
Cc1nc2c3cc(F)ccc3n(Cc3ccccc3)c2s1 4.98 µM
Cc1cc(/C=C/c2ccnc3ccccc23)ccc1N(C)C 8.2 µM
CCOc1ccccc1Nc1nnc(-c2cc3cc(OC)ccc3oc2=O)s1 7.31 µM
CCNc1cc(N2CCN(C3CCCCC3)CC2)c2noc3c2c1C(=O)c1ccccc1-3 18.4 µM
CCOc1cc(/C=C2\CCC/C(=C\c3cc(Cl)c(O)c(OCC)c3)C2=O)cc(Cl)c1O 7.04 µM
Cc1cc(C)cc(NC(=O)Cn2cc(C(=O)C3CCCCC3)c3ccccc32)c1 18.4 µM
COc1cccc(-c2ccc3c(N)c(C(=O)c4ccc(Br)cc4)sc3n2)c1 10.3 µM
Cc1ccc(O)c(NC(=O)c2cc(-c3ccccc3O)no2)c1 18.4 µM
CCOC(=O)c1cc(-c2ccccc2)sc1NC(=S)Nc1cc(C)ccn1 8.2 µM
O=C(NCc1ccco1)c1cccc2c1C(=O)c1ccc(N3CCC(Cc4ccccc4)CC3)cc1S2(=O)=O 23.1 µM
COc1ccc(NC(=O)c2sc3nc(-c4ccc(OC)cc4)cc(C(F)(F)F)c3c2N)cc1 1.3 µM
Cc1ccc(N=C2NC(=O)/C(=C/c3cn(C)c4ccccc34)S2)cc1C 17.7 µM
COc1ccc(NC(=O)c2sc3nc4c(cc3c2N)CN(Cc2ccccc2)CC4)c(OC)c1 20.6 µM
CC(CC(=O)Nc1ccc2c(c1)c(=O)n(C)n2-c1ccccc1)c1ccccc1 (stereo not given) 4.98 µM
C[n+]1ccc(/C=C/c2cc[n+](C)c3ccccc23)c2ccccc21 11.6 µM
Nc1c(C(=O)c2ccccc2)sc2nsc(SCCN3CCCC3)c12 14 µM
Cc1ccc2[nH]cc(/C=C/c3cc[n+](C)cc3)c2c1 1.4 µM
O=C(C[n+]1cccc2cc(Cl)ccc21)c1ccc(I)cc1 20.6 µM
N#C/C(=C\c1cccc(O)c1)c1nc2ccccc2o1 3.53 µM
COc1cc2c3nnc(-c4ccc(F)cc4)c-3cn(Cc3ccc(C)cc3)c2cc1OC 9.94 µM
CCOC(=O)/C=c1\s/c(=C\c2c(OC)ccc3ccccc23)c(=O)n1CC(=O)NCC1CCCO1 (stereo not given) 14.6 µM
NN=C1c2ccccc2C(=O)C1C(=O)C(c1ccccc1)c1ccccc1 (stereo not given) 7.9 µM
CC(=O)N/N=C/c1cc(C(C)(C)C)cc(/C=N/NC(C)=O)c1O 23.1 µM
CC[n+]1c(/C=C/N(C)c2ccccc2)oc2ccc(F)cc21 11.2 µM
CCc1ccc(NC(=O)c2sc3nc(C)c(C(=O)Nc4ccc(C)cc4C)c(-c4ccco4)c3c2N)cc1 23.1 µM
CN(C)c1ccc(/C=C/c2ccnc3ccccc23)c(N)c1 7.31 µM
CCOc1cc(/C=C2\N=C(SC(C)C(N)=O)N(c3ccc(OC(F)F)cc3)C2=O)ccc1O (stereo not given) 15.8 µM
COc1ccc2[nH]cc(/C=C/c3cc[n+](C)cc3)c2c1 13 µM
N#C/C(=C\c1ccc(N2CCOCC2)o1)C(=O)NC1CCCCC1 15.8 µM
COc1ccc(-c2cnc3c(NC=O)cc(-c4ccccc4)cn23)cc1OC 4.98 µM
Cc1ccc(SC2=C(Sc3ccc(C)cc3)C(=O)c3ccccc3C2=O)cc1 20.6 µM
Cc1ccc(C)c2nc3sc(C(=O)N4CCOCC4)c(N)c3cc12 12.5 µM
CCN(CC)c1ccc(/C=C/c2cccc[n+]2C)c(OC)c1 3.14 µM
Nc1c(C(=O)N/N=C/c2ccc(F)cc2)oc2nc(-c3ccccc3)cc(-c3ccco3)c12 7.9 µM
